Measurements from PubChem BioAssay (NCI).
About 83,000 compounds went through this panel and 20% of them were active in at least one assay; those are over-represented in the sample as a whole.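 Results are percent growth after 48 hours of single-concentration exposure. 100 means growth as in untreated cells, lower positive values show inhibition; negative values down to -100 show cell death.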 Unmarked numbers belong to inactive results. Activity calls are given as the source filed them. Rule for the calls: active = growth percent below 10; inactive = the rest.

Legend:
Test in all cases: NCI-60 one-dose screen, 48 h (100 = growth as untreated, 0 = no growth, -100 = all killed)
Settings in all cases: 10 µM unless noted
SR leukemia = test system: SR leukemia
RPMI-8226 leukemia = test system: RPMI-8226 leukemia
OVCAR-8 ovarian = test system: OVCAR-8 ovarian
OVCAR-5 ovarian = test system: OVCAR-5 ovarian
OVCAR-4 ovarian = test system: OVCAR-4 ovarian
SK-OV-3 ovarian = test system: SK-OV-3 ovarian
OVCAR-3 ovarian = test system: OVCAR-3 ovarian
HS 578T breast = test system: HS 578T breast
NCI/ADR-RES ovarian = test system: NCI/ADR-RES ovarian
IGROV1 ovarian = test system: IGROV1 ovarian

Row | Structure (SMILES) | growth (SR leukemia) | growth (RPMI-8226 leukemia) | growth (OVCAR-8 ovarian) | growth (OVCAR-5 ovarian) [%] | growth (OVCAR-4 ovarian) | growth (SK-OV-3 ovarian) | growth (OVCAR-3 ovarian) | growth (HS 578T breast) [%] | growth (NCI/ADR-RES ovarian) | growth (IGROV1 ovarian) [%]
1 | CN(C)C1CCN(Cc2ccc(NC(=O)c3cncc(C#Cc4cnc(N)c5ncccc45)c3)cc2C(F)(F)F)CC1 | 1.15% (active) | 60.9% | -25.4% (active) | 123 | -14.7% (active) | 103% | 97.9% | 44.9 | -63.9% (active) | 
2 | COc1cc(-c2nc(SCCC(C)C)nc(Nc3ccccc3Cl)c2C#N)cc(OC)c1OC | 102% | 101% | 101% | 89.7 | 90.2% | 120% | 105% | 95.6 | 101% | 
3 | COc1cc(/C=C\c2cc(/C=C\c3ccc(O)c(OC)c3)n(C(=O)COc3ccc(Cl)cc3Cl)n2)ccc1O | 0.0066% (active) | -6.8% (active) | 6.52% (active) | 56.7 | 31.4% | -0.155% (active) | 14% | 10.2 | 21.5% | 
4 | COC(=O)/C=C1/SC(=Nc2ccc(C)cc2)N(CCc2c[nH]c3ccc(O)cc23)C1=O | -27.4% (active) | 1.84% (active) | 29.4% | 108 | 51.1% | 98.4% | 32.7% | 55.1 | 50% | 
5 | O=S(=O)(NCCCNc1nccc(-c2c(-c3ccc(F)c(O)c3)nc3occn23)n1)c1ccccc1 | 70.2% | 78.2% | 94.8% | 121 | 104% | 79.4% | 97.9% | 87.3 | 118% | 
6 | Cc1ccc(-c2nc(/C=C3/C(=O)Nc4ccccc43)c3ccccn23)cc1 | 73.4% | 79.3% | 82% | 80.5 | 115% | 92.6% | 119% | 85.7 | 75.6% | 
7 | COc1ccc(C(=S)N2CCN(c3ccccc3Cl)CC2)cc1OC | 39.9% | 117% | 105% | 95.2 | 99.9% | 120% | 104% | 99.4 | 108% | 
8 | N#C/C(=C/c1ccc([N+](=O)[O-])cc1)n1nnc2cc(F)c(F)cc21 | 2.33% (active) | -18.7% (active) | 37.5% | 108 | 86.5% | 116% |  | 80.6 | 76.2% | 
9 | CCN(C(=O)N1CCN(c2cc3c(cc2F)c(=O)c(C(=O)O)cn3C2CC2)CC1)c1nc(-c2ccc(Cl)cc2)cs1 | 6.27% (active) | 12.8% | 14.4% | 24.5 | 25.7% | -11.9% (active) | 10.1% | 20.7 | 4.67% (active) | 
10 | Cn1cccc1C(=O)C1C(c2cccc([N+](=O)[O-])c2)C2C3CCCCC3CN2C12C(=O)Nc1ccc(Cl)cc12 (stereo not given) | 5.9% (active) | 19.6% | 63.8% | 68.1 | 70.5% | 70.1% | 70.2% | 55.7 | 51% | 
11 | CCCC(=O)NC(c1ccc2c(c1)OCO2)c1ccc2cccnc2c1O (stereo not given) | -16.1% (active) | 13.1% | 9.28% (active) | 34.2 | 14.5% | 14.8% |  | 58.6 | 3.18% (active) | 
12 | CCOC(=O)c1cc(-c2ccc([N+](=O)[O-])cc2)n(-c2ccc(C(=O)O)c(O)c2)c1C | 67.1% | -3.07% (active) | 38.6% | 114 | 52% | 95.6% | 79.6% | 67.8 | 57.5% | 
13 | Cc1ccc(CNc2ccc(Cl)cc2NCc2ccc(C)c(O)c2)cc1O | -33% (active) | 16% | 23.6% | 73.6 | 27.8% | 54.7% | 10.9% | 42.7 | 15.4% | 
14 | OCCOCCN(Cc1ccccn1)Cc1cc(I)cc(I)c1O | 87.8% | 96.9% | 85.7% | 92.5 | 93.9% | 107% | 90.2% | 109 | 6.52% (active) | 
15 | COc1ccc2c(O)c(/C=C3\N=Nc4ccccc43)oc2c1C[C@@H]1CCNC[C@H]1F | -38.5% (active) | 91.9% | 0.196% (active) | 67.8 | 64.9% | 90.5% | 94% | 60.3 | 72.1% | 
16 | Nc1ncnc2c1N=C(c1ccc3c(c1)OCO3)CC(c1cccc(Nc3ccnc4cc(Cl)ccc34)c1)N2 (stereo not given) | 3.03% (active) | -24% (active) | 51.1% | 97 | 60.7% | 79.2% | 67.7% | 87.1 | 56.8% | 
17 | O=C(O)c1ccc(-n2cc(/C=N/Nc3ccc(F)cc3)c(-c3cc4ccccc4oc3=O)n2)cc1 | 51.9% | 90.4% | 84.5% | 82.4 | 91.1% | 94.1% | 82.4% | 95.3 | 77.9% | 
18 | CC(=O)c1cc(O)c2ccccc2c1O | 110% | 46.4% | 86.3% | 109 | 93.4% | 102% | 91.7% | 123 | 87% | 
19 | CCc1ccc(C(=O)/C=C/C23c4ccccc4C(c4ccccc42)C2C(=O)NC(=O)C23)cc1 (stereo not given) | 0.497% (active) | -35.1% (active) | -20% (active) | 15.7 | 37.5% | 38.6% | -59.7% (active) | 41 | 4.03% (active) | 
20 | Cn1ccnc1C(=O)C(=O)Nc1ccc(CC(=O)Nc2ccccc2)cc1 | 106% | 107% | 109% | 101 | 110% | 115% |  | 101 | 103% | 103
21 | COc1ccc2c3c([nH]c2c1)C(=O)c1nc(C)ccc1C3=O | 37.4% | 45.4% | 48.5% | 85 | 25.7% | 76.3% | -13.9% (active) | 84.9 | 44.3% | 
22 | CC1=C(Nc2ccc(N3CCN(C)CC3)cc2)C(=O)c2cncnc2C1=O | 26.2% | 41.8% | 2.2% (active) | 71.7 | -98.1% (active) | 111% |  | 126 | 18.1% | 
